Source: PubChem BioAssay AID1159580 (chemical genetic matrix, 2015)
“And” between values parts separate entries of the source, which are not always exact repeats. Equal entries are not always repeated. Screen size: about 5,500 compounds; about 2,000 (36%) were called active. Roughly 18% stayed inconclusive and do not appear here. Rule as the data show it: active = normalized growth mostly below about 0.91 (no sharp cut-off); inconclusive = no clear call, values can overlap the other calls; inactive = mostly above about 0.92. This is one part of the list.

Assay: chemical genetic growth profiling, strain panel (AID 1159580);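 also: tested at 20 µM; growth read once vehicle control cultures reached saturation at 30 °C; 1 = growth at the plate median or of vehicle wells; lower values mean less growth of the strain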
Details: S. cerevisiae deletion strains, growth OD

Measured: normalized growth

CN1CCN2c3ccccc3Cc3ccccc3C2C1 (stereo unspecified)
inactive: locus YAL013W, strain DEP1, active compounds read low 1.01 and 0.984 | locus YAL021C, strain ccr4, active compounds read low 0.97 | locus YAL026C, strain drs2, active compounds read low 0.999 | locus YAL030W, strain snc1, active compounds read low 1 | locus YAL040C, strain CLN3, active compounds read low 1.01 | locus YBL061C, strain skt5, active compounds read low 0.998 | locus YBR009C, strain hhf1, active compounds read low 0.987 | locus YBR021W, strain FUR4, active compounds read low 0.992 | locus YBR023C, strain chs3, active compounds read low 0.994 | locus YBR171W, strain sec66, active compounds read low 1.02 | locus YBR229C, strain ROT2, active compounds read low 1.01 | locus YBR231C, strain swc5, active compounds read low 0.996 | locus YBR279W, strain paf1, active compounds read low 1 | locus YCL011C, strain gbp2, active compounds read low 1 | locus YCL016C, strain dcc1, active compounds read low 0.994 | locus YCL029C, strain bik1, active compounds read low 0.99 | locus YCL061C, strain MRC1 (second series), active compounds read low 0.995 | locus YCL061C, strain MRC1, active compounds read low 0.999 | locus YCL069W, strain vba3, active compounds read low 0.998 | locus YCR088W, strain abp1, active compounds read low 1 | locus YDL005C, strain med2, active compounds read low 1.01 | locus YDL035C, strain GPR1, active compounds read low 1.03 | locus YDL040C, strain nat1, active compounds read low 1 | locus YDL074C, strain BRE1, active compounds read low 1.03 | locus YDL101C, strain DUN1, active compounds read low 1.02 | locus YDL134C, strain PPH21, active compounds read low 1.01 | locus YDL185W, strain tfp1, active compounds read low 0.982 | locus YDL192W, strain arf1, active compounds read low 0.989 | locus YDR001C, strain nth1, active compounds read low 1.01 | locus YDR069C, strain doa4, active compounds read low 0.986 | locus YDR101C, strain arx1, active compounds read low 0.985 | locus YDR137W, strain rgp1, active compounds read low 1.01 | locus YDR150W, strain NUM1, active compounds read low 1.01 and 0.988 | locus YDR159W, strain sac3, active compounds read low 0.988 | locus YDR162C, strain NBP2, active compounds read low 1.05 | locus YDR195W, strain ref2 0.972 | locus YDR297W, strain sur2, active compounds read low 1.01 | locus YDR318W, strain mcm21, active compounds read low 0.979 | locus YDR334W, strain swr1, active compounds read low 1 | locus YDR335W, strain msn5, active compounds read low 1 | locus YDR363W, strain ESC2, active compounds read low 0.983 | locus YDR388W, active compounds read low 0.99 | locus YDR392W, strain spt3, active compounds read low 0.881 | locus YDR502C, strain sam2, active compounds read low 0.982 | locus YEL003W, strain gim4, active compounds read low 0.997 | locus YEL037C, strain rad23, active compounds read low 1 | locus YEL061C, strain CIN8 (second series), active compounds read low 1.01 | locus YEL061C, strain CIN8, active compounds read low 1.01 | locus YER002W, strain NOP16, active compounds read low 0.998 | locus YER015W, strain faa2, active compounds read low 1 | locus YER016W, strain bim1, active compounds read low 0.991 | locus YER110C, active compounds read low 0.985 | locus YER111C, strain swi4, active compounds read low 0.993 | locus YER155C, strain BEM2 (second series), active compounds read low 0.978 | locus YER155C, strain BEM2, active compounds read low 1.01 | locus YER167W, strain BCK2, active compounds read low 1.02 | locus YFR010W, strain ubp6, active compounds read low 1.01 | locus YGL078C, strain dbp3, active compounds read low 0.981 | locus YGL086W, strain mad1, active compounds read low 0.988 | locus YGL167C, strain pmr1, active compounds read low 1 | locus YGL173C, strain kem1, active compounds read low 1.01 | locus YGL227W, strain vid30, active compounds read low 1.01 | locus YGL240W, strain doc1, active compounds read low 0.979 | locus YGL248W, strain PDE1, active compounds read low 1.01 | locus YGL253W, strain hxk2, active compounds read low 1.01 | locus YGR078C, strain PAC10, active compounds read low 1.03 and 1.01 | locus YGR135W, strain pre9, active compounds read low 0.977 | locus YGR229C, strain SMI1, active compounds read low 1.01 and 0.95 | locus YGR252W, strain gcn5, active compounds read low 0.964 | locus YHR013C, strain ard1, active compounds read low 0.939 | locus YHR027C, strain rpn1, active compounds read low 1 | locus YHR030C, strain SLT2, active compounds read low 1.01 and 0.992 | locus YHR079C, strain IRE1 (second series), active compounds read low 0.987 | locus YHR079C, strain IRE1, active compounds read low 0.987 | locus YHR094C, strain hxt1, active compounds read low 0.989 | locus YHR129C, strain ARP1, active compounds read low 1.01 | locus YHR142W, strain chs7, active compounds read low 0.997 | locus YHR200W, strain rpn10, active compounds read low 0.995 | locus YIL066C, strain RNR3, active compounds read low 1.02 | locus YIL073C, strain SPO22, active compounds read low 1.01 | locus YIL125W, strain kgd1, active compounds read low 0.989 | locus YIR030C, strain dcg1, active compounds read low 0.984 | locus YJL092W, strain hpr5, active compounds read low 1 | locus YJL095W, strain BCK1 (second series), active compounds read low 0.999 | locus YJL095W, strain BCK1, active compounds read low 1.01 and 0.988 | locus YJL115W, strain asf1, active compounds read low 1 | locus YJL129C, strain trk1, active compounds read low 0.99 | locus YJL134W, strain LCB3, active compounds read low 1.01 | locus YJL154C, strain vps35, active compounds read low 1 | locus YJL164C, strain tpk1, active compounds read low 0.978 | locus YJL166W, strain qcr8, active compounds read low 0.987 | locus YJL168C, strain set2, active compounds read low 0.991 | locus YJL187C, strain SWE1 (second series), active compounds read low 1.01 | locus YJL187C, strain SWE1, active compounds read low 1 | locus YJR043C, strain POL32, active compounds read low 1 | locus YJR066W, strain TOR1, active compounds read low 0.932
